{"source": "PubChem BioAssay", "note": "Active and inactive are the calls of the source. Cut-off read from the data, not from the text of the source, unless noted: active = plate-normalised HSF1 focus index below about 0.46; inactive = the rest."}
{"assay": "modifiers of HSF1 nuclear foci, imaging, Selleck Cancer Library (AID 1347162)", "details": "human cells, at 10 µM; SSMD: measured here: HSF1 foci SSMD mean; cell count: measured here: cell number; plate-normalised HSF1 focus index: stronger effect = lower value"}
{"smiles": "COc1ccc(-c2oc3cc(OC)ccc3c2C(=O)c2ccc(C#N)cc2)cc1", "cell count": 6920, "SSMD": 3.38, "plate-normalised HSF1 focus index": "1.2 (inactive)"}
{"smiles": "C=CCc1cccc(/C=N/NC(=O)CN2CCN(Cc3ccccc3)CC2)c1O", "cell count": 7490, "plate-normalised HSF1 focus index": "1.19 (inactive)", "SSMD": 3.11}
{"smiles": "C[C@@H](N)C1CCC(C(=O)Nc2ccncc2)CC1", "note": "(some centres undefined)", "cell count": 7180, "plate-normalised HSF1 focus index": "1.19 (inactive)", "SSMD": 3.4}
{"smiles": "Nc1nccc(-c2ccc3noc(-c4ccc(Cl)cc4)c3c2)n1", "SSMD": 3.12, "plate-normalised HSF1 focus index": "1.19 (inactive)", "cell count": 7060}
{"smiles": "NC(=O)c1ccc(-c2nc(-c3ccc4c(c3)OCCO4)c(-c3ccccn3)[nH]2)cc1", "SSMD": 3.6, "cell count": 7030, "plate-normalised HSF1 focus index": "1.22 (inactive)"}
{"smiles": "CC(C)c1onc(-c2c(Cl)cccc2Cl)c1COc1ccc(/C=C/c2cccc(C(=O)O)c2)c(Cl)c1", "cell count": 6870, "plate-normalised HSF1 focus index": "1.11 (inactive)", "SSMD": 2.06}
{"smiles": "COc1cc2c(cc1O)CC[C@@H]1[C@@H]2CC[C@]2(C)[C@@H](O)CC[C@@H]12", "SSMD": 1.78, "cell count": 7300, "plate-normalised HSF1 focus index": "1.07 (inactive)"}
{"smiles": "CCOC(=O)C(C)Oc1cccc2c(=O)n(CC(=O)Nc3ccc4c(c3)OCCO4)ccc12", "note": "(centres undefined)", "SSMD": 0.942, "plate-normalised HSF1 focus index": "1.06 (inactive)", "cell count": 6920}
{"smiles": "CC(C)C[C@@H](C(=O)N[C@H](C(=O)OC1CCCC1)c1ccccc1)[C@H](O)C(=O)NO", "cell count": 6800, "SSMD": 3.49, "plate-normalised HSF1 focus index": "1.19 (inactive)"}
{"smiles": "O=c1cc(N2CCOCC2)oc2c(-c3ccccc3)cccc12", "cell count": 6500, "plate-normalised HSF1 focus index": "1.06 (inactive)", "SSMD": 1.15}
{"smiles": "Oc1ccc(Nc2nc(-c3ccc(Cl)cc3)cs2)cc1", "plate-normalised HSF1 focus index": "1.08 (inactive)", "cell count": 6680, "SSMD": 1.25}
{"smiles": "Cc1ccc(S(=O)(=O)/C=C/C#N)cc1", "SSMD": -10.4, "cell count": 6840, "plate-normalised HSF1 focus index": "0.628 (inactive)"}
{"smiles": "C[C@H](NC(=O)Cc1cc(F)cc(F)c1)C(=O)N[C@H](C(=O)OC(C)(C)C)c1ccccc1", "plate-normalised HSF1 focus index": "1.11 (inactive)", "cell count": 6880, "SSMD": 2.12}
{"smiles": "O=C(O)Cc1cccc(OCCCN(Cc2cccc(C(F)(F)F)c2Cl)CC(c2ccccc2)c2ccccc2)c1", "SSMD": 0.414, "cell count": 6290, "plate-normalised HSF1 focus index": "1.02 (inactive)"}
{"assay": "phospholipid biosynthesis inhibitors in animal cells, primary screen, cell-based, LOPAC library, screen 4 (AID 1347384; call rule not given here)", "details": "phospholipid biosynthesis inhibition screen, at 10 µM"}
{"smiles": "COc1cc(SC)ccc1C(=O)N1CCC(Cc2ccccc2)CC1", "outcome": "inactive"}
{"smiles": "Oc1cc(O)cc(/C=C/c2ccc(O)c(O)c2)c1", "outcome": "inactive"}
{"smiles": "O=Nc1c(-c2c(O)[nH]c3ccccc23)[nH]c2ccccc12", "outcome": "active"}
{"smiles": "C=CCc1cccc(/C=N/NC(=O)CN2CCN(Cc3ccccc3)CC2)c1O", "outcome": "inactive"}
{"smiles": "Cc1cccc(C#Cc2ccccc2)n1", "outcome": "inactive"}
{"smiles": "CC(C)N(CCC(=O)c1ccc2ccccc2c1)Cc1ccccc1", "outcome": "inactive"}
{"smiles": "COc1cc2c(cc1O)CC[C@@H]1[C@@H]2CC[C@]2(C)[C@@H](O)CC[C@@H]12", "outcome": "inactive"}
{"smiles": "O=c1cc(N2CCOCC2)oc2c(-c3ccccc3)cccc12", "outcome": "inactive"}
{"smiles": "Oc1ccc(-c2nc(-c3ccc(F)cc3)c(-c3ccncc3)[nH]2)cc1", "outcome": "inactive"}
{"smiles": "Cc1ccc(S(=O)(=O)/C=C/C#N)cc1", "outcome": "inactive"}
{"smiles": "CC(C)(Sc1ccc(CCN(CCCCC2CCCCC2)C(=O)NC2CCCCC2)cc1)C(=O)O", "outcome": "inactive"}
{"smiles": "O=C1c2ccccc2-c2n[nH]c3cccc1c23", "outcome": "inactive"}
